Compounds with a hit are over-represented: about 4.2% of the library has one in this group of screens.
D1 antag = antagonists of human D1 dopamine receptor; P21728; HEK293 TREx D1 cells, calcium flux, dopamine EC80; hits give low values; activity change, negative = inhibition, % at 10 µM; 3.2% of 360,000 active; AID 504652; in the data active = activity change below about -30%; also: % is scaled to controls: 0 for no effect and ±100 for the full control effect
Target sequence (P21728 whole entry, looked up): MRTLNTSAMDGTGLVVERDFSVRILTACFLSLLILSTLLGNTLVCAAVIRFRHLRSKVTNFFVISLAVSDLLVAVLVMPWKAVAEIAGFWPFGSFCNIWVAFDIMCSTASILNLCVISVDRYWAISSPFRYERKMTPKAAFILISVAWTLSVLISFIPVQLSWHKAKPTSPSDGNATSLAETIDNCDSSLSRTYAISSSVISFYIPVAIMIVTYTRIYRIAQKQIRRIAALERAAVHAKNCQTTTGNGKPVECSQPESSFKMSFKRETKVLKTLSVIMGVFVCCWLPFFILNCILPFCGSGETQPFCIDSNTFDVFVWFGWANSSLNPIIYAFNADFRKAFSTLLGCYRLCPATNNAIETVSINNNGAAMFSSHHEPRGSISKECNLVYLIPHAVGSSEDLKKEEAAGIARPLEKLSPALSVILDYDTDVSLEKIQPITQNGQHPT
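HEK293 T-REx cells expressing inducible, force-coupled D1 receptor; no-wash Ca dye, 30–90 min RT. Cmpd → 180 s read at 1 Hz → EC80 DA → 180 s read.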
D1 agonist = human D1 receptor agonism. P21728. 1% of 360,000 active. AID 504660. HEK293 T-REx D1 cells, calcium flux, agonist mode. activation, % at 2 µM; in the data active = activation above about 30%; also: 0% is about no effect
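Agonism was scored from calcium flux recorded over 180 s (1 read/s) after pintool compound addition, following a 10-cycle baseline. Cells were inducible force-coupled HEK293 TREx D1, plated overnight at 30 C and loaded with no-wash calcium dye.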
TRPV1 PAM = human TRPV1 potentiation; 0.02% of 320,000 active; AID 540277; potentiation, % at 8.33 µM; Q8NER1; TRPV1-expressing cells, Fluo-8 calcium influx, capsaicin EC20 potentiation; in the data active = potentiation above about 80%; inconclusive = between about 30% and that limit; also: 0% is about no effect
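TRPV1-expressing cells were cultured overnight at 35.5C and loaded with Fluo-8 calcium dye for 40 to 90 min at room temperature. After a 10 s baseline, compound was added and calcium influx was read kinetically for 3 min (ex 480/em 520 nm).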
D1 PAM = human D1 dopamine receptor positive modulation | potentiation, % at 10 µM | HEK293 TREx D1 cells, calcium flux, dopamine EC20 potentiation | P21728 | 0.036% of 360,000 active; in the data active = potentiation above about 30%; also: 0% is about no effect
TRPV1 ag = activates the human vanilloid receptor TRPV1; 0.19% of 320,000 active; activation, % at 8.33 µM; TRPV1-expressing cells, Fluo-8 calcium influx, agonist mode; AID 540275; Q8NER1; in the data active = activation above about 80%; inconclusive = between about 30% and that limit; also: 0% is about no effect
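Cells expressing TRPV1 were dye-loaded with Fluo-8 and read kinetically: 10 s baseline, 3 min after compound (agonist portion), then 2 min after EC20 capsaicin (allosteric enhancer portion). Calcium-bound dye fluorescence at 480/520 nm.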
An asterisk follows results filed as active; ? = inconclusive; nt = not tested or not shown; ! = not confirmed by another sample.

SMILES	D1 antag	D1 agonist	TRPV1 PAM	D1 PAM	TRPV1 ag
CN(C)CCCNS(=O)(=O)c1ccc(Oc2ncc(C(F)(F)F)cc2Cl)cc1	-17.2	60.7*	?	-6.5	0.2
Cc1ccc(NC(=O)C(=O)NCCN2CCN(C(=O)C(c3ccccc3)c3ccccc3)CC2)cc1	-2.5	2.7	-7.2	-6.2	8.9
O=C(COC(=O)c1cccs1)Nc1ccccc1C(F)(F)F	-32.0*	31.6*	16.6	-4.2	-9.8
O=C(NCCN1CCOCC1)c1cc(-c2cccc(Cl)c2)on1	-3.1	2.1	3.7	-3.7	-0.3
Cc1ccc(NC(=O)C(Cc2c[nH]c3ccccc23)NC(=O)OC(C)(C)C)c(C)c1 (stereo unspecified)	-35.0*	1.5	nt	-4.8	nt
COc1ccc(/C=C(/NC(=O)c2ccccc2)C(=O)N2CCCCC2)cc1OC	-0.4	72.1*	-6.6	4.3	0.3
CCOC(=O)c1c(C)[nH]c(C)c1C(=O)COC(=O)c1cccc(S(=O)(=O)N(CC)CC)c1	-49.1*	25.1	3.3	-3.8	-3.8
Cc1ccc(NC(=O)c2oc3ccccc3c2NC(=O)c2cc3ccccc3o2)cc1	-4.6	8.8	nt	-4.8	nt
COc1ccc(C)cc1NC(=O)CCN1CCN(c2ccccc2F)CC1	-45.1*	3.4	0.1	-7.7	12.4
CC(C)c1ccc(NC(=O)Nc2cc3sccc3n2C)cc1	-36.8*	-3.3	-5.5	-1.5	-2.1
CCC(NC(=O)Nc1nnc(C(F)(F)F)s1)(C(F)(F)F)C(F)(F)F	-57.8*	31.3*	-5.1	-10.6	9.8
CCCn1c(N2CCN(C(=O)NCc3ccccc3)CC2)nc2ccccc21	-9.6	-1.2	-18.6	-4.0	?
O=C(NC(=O)c1ccccc1F)OCc1ccc(Cl)cc1Cl	7.1	5.7	-13.5	-3.4	19.0
Cc1ccc(C)c(NC(=O)CCN2CCN(c3ccccc3F)CC2)c1	-37.6*	3.4	-14.8	-11.3	25.3
COc1ccc(/C=C/C(=O)OCC(=O)NCCC2=CCCCC2)cc1	-36.5*	8.1	?	-3.9	2.6
COc1ccc(CCCc2nnc(SCC(=O)Nc3cccc(C)c3)o2)cc1	-42.9*!	46.5*!	6.3	-2.9	10.3
CC(=O)Nc1ccc(C(=O)Nc2ccc3c(c2)OCCO3)cc1	4.0	1.7	5.4	4.0	3.1
COc1cccc(CC2(CO)CCCN(Cc3c(C)cc(C)cc3-n3cccn3)C2)c1 (stereo unspecified)	-36.5*	4.0	-7.7	-7.5	-0.5
CCC(=O)NC(c1ccc([N+](=O)[O-])cc1)c1c(O)ccc2ccccc12 (stereo unspecified)	-37.1*	12.9	29.7	0.1	1.2
COc1ccc(CCNCc2c(OC)ccc3ccccc23)cc1OC	-28.1	37.8*	-11.0	-1.2	-7.8
COc1ccc(C)cc1NC(=O)CN1CCN(c2ccccc2F)CC1	-9.3	12.6	1.3	-2.2	5.4
COc1cc(CN(CCN(C)C)Cc2ccccc2)ccc1OCc1ccccc1	-75.6*	25.0	9.4	-16.8	1.5
Cc1nc(Nc2ccc(Cl)c(Cl)c2)sc1C(=O)Nc1ccccc1	-51.6*	6.3	-7.6	-8.0	4.4
OC(CNC1CCCC1)COc1c(F)cc(Br)cc1F (stereo unspecified)	-2.1	12.7	-3.4	-4.3	-1.4
CC1=C(C(=O)Nc2ccc(C)cc2C)C(c2cccs2)n2nc(SCc3ccccc3Cl)nc2N1 (stereo unspecified)	-15.2	3.3	nt	0.5	nt
SMILES	D1 antag	D1 agonist	TRPV1 PAM	D1 PAM	TRPV1 ag
Cc1cc(C)cc(OCC(=O)Nc2nc3c(s2)CC(C(C)(C)C)CC3)c1 (stereo unspecified)	-75.2*	7.6	nt	-0.8	nt
COC(=O)C1(C)NC(c2ccc(O)cc2)C2C(=O)N(c3ccc4c(c3)OCCO4)C(=O)C21 (stereo unspecified)	-5.1	1.5	4.4	-2.3	-3.8
CCCCSc1nc2sc3c(c2c(=O)n1-c1ccccc1C)CC(C)(C)OC3	6.6	4.2	nt	-0.2	nt
CCCOc1ccc(C(=O)NC(=S)NNC(=O)c2c(-c3ccccc3)noc2C)cc1	121.3	207.3*	-32.2	18.8	?
CC(NS(=O)(=O)c1ccc(Br)cc1)c1ccccc1 (stereo unspecified)	-33.8*	0.8	-2.9	-8.4	11.2
CC(=O)c1cccc(NC(=O)c2cc(-c3cccs3)on2)c1	-1.1	4.7	-1.2	-9.1	8.7
CCN(CCNC(=O)C1CCN(Cc2nc(-c3ccc(Cl)cc3)oc2C)CC1)c1ccccc1	-44.8*	48.2*	10.5	-7.0	4.0
O=C(COc1ccccc1O)Nc1ccc(Cl)cc1	-35.7*	7.1	-14.4	-3.2	?
Cc1cc(C)cc(-n2c(SCC(=O)N3CCC(C)CC3)nc3c([nH]c4ccccc43)c2=O)c1	12.0	0.8	nt	-1.0	nt
CCc1ccc(-c2nc(CN3CCC(C(=O)NCCN(CC)c4ccccc4)CC3)c(C)o2)cc1	-22.5	32.2*	8.5	-8.6	-0.5
CCN(CC)C(=O)c1ccc(-c2nnc(Nc3ccc(C(=O)N(C)C)cc3)c3ccccc23)cc1	-92.0*	-0.2	-5.7	-11.7	3.2
O=C(Cn1c(SCCOc2ccccc2)nc2ccccc21)N1CCOCC1	4.2	-0.7	nt	-1.9	nt
O=c1c2cc(F)ccc2sn1-c1ccccc1	-6.0	38.9*	15.9	-8.2	20.5
Cc1ccc(-c2nc(S(=O)(=O)c3ccc(C)cc3)c(SCC(=O)c3ccccc3)o2)cc1	1.7	8.1	nt	-0.6	nt
CCCCn1c(N)c(N(CC(C)C)C(=O)c2oc3ccc(OCC)cc3c2C)c(=O)[nH]c1=O	0.6	1.7	20.9	-3.5	-3.2
CCNC(=S)Nc1ccc(NC(=O)c2ccccc2O)cc1	29.1	1.4	-4.8	0.5	-3.2
CCOC(=O)C1=C(N)Oc2c(oc(CO)cc2=O)C1c1ccc(Cl)cc1 (stereo unspecified)	10.6	-0.1	4.5	1.9	0.7
O=C(CN1C(=O)CC(c2ccco2)Sc2ccccc21)Nc1cccc(C(F)(F)F)c1 (stereo unspecified)	-28.9	21.6	nt	-3.2	nt
O=C(c1cccs1)c1ccc(-c2cccs2)s1	-37.7*	70.3*	-9.3	-2.1	1.1
C=CCNC(=S)NNC(=O)c1ccc(OCCC)cc1	4.9	-0.3	2.8	-1.5	-1.1
CC1CCN(S(=O)(=O)c2ccc(NC(=O)c3cccs3)cc2)CC1	-4.4	5.0	-10.3	-4.3	?
COc1ccc(N(C)C(=O)NCc2noc3ccc(C)cc23)c(OC)c1	-0.3	2.6	nt	-0.9	nt
Cc1ccc(CNC(=O)CN2C(=O)CSc3c2c(C)nn3-c2ccccc2)cc1	8.0	0.5	nt	-3.8	nt
Cc1ccc(OCc2cc(C(=O)NCCn3cccn3)no2)cc1C	-9.6	4.3	-21.1	-1.0	20.0

High-throughput results from PubChem.
